# In PubChem BioAssay AID504332 (National Center for Advancing Translational Sciences (NCATS), 2011):
# Hit rate of the full screen: of about 350,000 compounds, about 31,000 (8.9%) were called active. Roughly 15% stayed inconclusive and do not appear here. This excerpt belongs to a sample that is enriched for actives. Values without a mark were called inactive. Calls follow the shape of the dose curve; as a rule, active = well fitted inhibition curve with a large enough effect; inconclusive = small, poorly fitted or top-dose-only effect; inactive = no such curve, though single readings can be large or run the other way.
# Target: Histone-lysine N-methyltransferase EHMT2 (Homo sapiens) (UniProt Q96KQ7)
# Test: qHTS Assay for Inhibitors of Histone Lysine Methyltransferase G9a; also: nearly all actives have a fitted effect of over 75% in size
# Conditions: G9a H3K9 monomethylation, AlphaScreen, 2 h; series mostly up to 59 µM; activity, negative = inhibition: at the top concentration
# Text: Methylated lysines, on the N-terminal tails of histone proteins serve as epigenetic markers to recruit factors that can then modify local chromatin structure to lead to functional consequences. G9a and other members of the SUV39 family of the SET domain-containing superfamily of histone lysine methyltransferases (HMT) have been identified to specifically methylate Lys9 of histone H3 (H3K9). G9a catalyzes the mono- and di-methylation of H3K9 in mammalian euchromatic regions, where the resulting H3K9me2 is indicative of transcriptional repression. […] The inhibition of G9a will result in transcriptional activation and work synergistically with DNA methyltransferase and histone deacetylase inhibitors, to kill cancer cells. This qHTS assay for identification of G9a inhibitors is a chemiluminescence based AlphaScreen (PerkinElmer). Methylation of biotinylated-histone peptide is measured through specific antibody-based detection, in conjunction with streptavidin-coated donor and anti-IgG antibody-coated acceptor beads. The method is particularly well suited for detection of inhibitors acting by the desired histone peptide competitive mechanism and is applicable to testing other HMTs. Although AlphaScreen has significant advantages with its utility in a variety of epigenetic target assays, the primary screening data provided in this deposition should be used with caution due to the prevalence of screening artifacts. An AlphaScreen counterscreen is highly recommended to be run against any putative actives to eliminate non specific artifacts. Alternatively, one can use other AlphaScreen assays in PubChem to filter out promiscuous hits. Quinn et al. A chemiluminescence-based method for identification of histone lysine methyltransferase inhibitors. Mol Biosyst 6(5): 782-8. 2010. PMID: 20567762 [2] Baell,Holloway. New substructure filters for removal of pan assay interference compounds (PAINS) from screening libraries and for their exclusion in bioassays. J Med Chem. 53(7):2719-40. 2010. PMID: 20131845 NIH Molecular Libraries Probe Production Network [MLPCN] NIH Chemical Genomics Center [NCGC] Structural Genomics Consortium (SGC) NIH Grant: 5U54 MH084681-02
# To each well of a 1,536w plate, 2ul of HMT enzyme (final 20nM) were added, using a nanoliter dispenser. The G9a- and GLP-inhibitor BIX-01294 (CID: 25150857) are used as an intraplate control, with a 16-point titration in duplicate. A Kalypsys pin-tool transferred 23nl of library compound solution in DMSO to each well. Following a 15 min incubation of enzyme with compounds at room temperature, 1ul mixture of b-H3K9 peptide substrate (final 500nM) and SAM cofactor (final 20uM) were added. Reactions were allowed to proceed at room temperature for 2 hours. Methylated b-H3K9 peptide product was detected with 0.5 ug/mL rabbit polyclonal anti-monomethyl histone H3K9 antibody (Abcam Inc., Cambridge, MA) and 20 ug/mL each streptavidin-coated donor and anti-rabbit IgG acceptor AlphaScreen beads. Antibody and beads were added in a 1ul dispense, for a final volume of 4ul, and plates were incubated, protected from the light, for 10 min at room temperature. Microplates were then read on an EnVision multilabel plate reader using the 1,536 plate HTS AlphaScreen aperture (excitation time 80 ms, measurement time 240 ms).
# % is scaled to controls: 0 for no effect and ±100 for the full control effect; potency is read from the fitted curve at half-maximal effect.
# Histone-lysine N-methyltransferase EHMT2 (Homo sapiens), sequence (Q96KQ7 913-1193 limits assumed): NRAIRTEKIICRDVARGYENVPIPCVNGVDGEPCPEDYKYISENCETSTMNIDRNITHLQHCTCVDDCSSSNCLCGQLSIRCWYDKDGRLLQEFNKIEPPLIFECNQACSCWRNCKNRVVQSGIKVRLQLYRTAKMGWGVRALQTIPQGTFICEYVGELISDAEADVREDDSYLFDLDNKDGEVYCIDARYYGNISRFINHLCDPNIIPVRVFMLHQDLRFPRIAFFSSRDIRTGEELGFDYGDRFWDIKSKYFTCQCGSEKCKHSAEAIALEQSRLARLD
Structure (SMILES),"activity, negative = inhibition",Potency
CC(=O)c1c(C)[nH]c(C(=O)COc2ccc3c(C)cc(=O)oc3c2)c1C,-2.97% [at 12.7 µM],–
Cc1ccc(CNC(=O)c2c(-c3ccccc3)noc2C)cc1,-6.57% [at 102 µM],–
CCN(CC)S(=O)(=O)c1nnc(NC(=O)COc2ccccc2Cl)s1,–,2.82 µM (active)
Cc1ccc(C(=O)Nc2c(C(=O)NC(C)(C)C)oc3ccccc23)cc1,10.2%,–
COc1ccc(C(=O)Nc2ccccc2C(=O)NCc2ccco2)cc1,20.2% [at 102 µM],–
O=P(O)(CP(=O)(c1ccccc1)c1ccccc1)c1ccccc1O,–,50.1 µM (active)
COc1ccc(-c2nc(CN3CCN(c4ncccn4)CC3)c(C)o2)cc1C,12.2% [at 102 µM],–
COc1ccccc1-c1sc2ccccc2c1-c1ccc(Br)nc1,-0.161% [at 0.501 µM],–
COc1cccc(CNC(=O)CSc2c3c(nc4cc(Cl)ccc24)CCCC3)c1,-2.82%,–
COc1cccc(CNC(=O)c2cc(=O)[nH]c3ccc(S(=O)(=O)N4CCCCC4)cc23)c1,-2.46%,–
COC(=O)c1cnc(N2CCN(c3ccccc3OC)CC2)c2ccccc12,13.9%,–
COc1ccc(CN2CCCC(C(=O)N3CCCCC3)C2)cc1 (stereo not drawn),–,11.2 µM (active)
Cc1occc1C(=O)NC1CCCN(Cc2ccc(CC(C)C)cc2)C1 (stereo not drawn),0.764% [at 102 µM],–
CC1CCCCC1NC(=O)CSc1nnc(-c2ccncc2)n1CCCN(C)C (stereo not drawn),–,3.98 µM (active)
Cc1cc(C)cc(NC(=O)CN2C(=O)c3ccccc3C2=O)c1,30% [at 102 µM],–
COc1cc(/C=N/Nc2ccc(C)cc2)cc(Br)c1O,–,3.98 µM (active)
COc1ccc(C(=O)CSc2nnc(COc3ccccc3)n2Cc2ccco2)cc1,–,50.1 µM (active)
Cc1ccc2nc(N3CCN(c4cccc(Cl)c4)CC3)c3nnnn3c2c1,27.6%,–
CC(C)Cn1c(C2CC(=O)N(c3ccccc3Cl)C2)nc2ccccc21 (stereo not drawn),-0.0323%,–
CCOc1ccc(NC(=O)C2CCCN(C(=O)Nc3ccccc3)C2)cc1 (stereo not drawn),-10.8%,–
COc1cc(C2c3c(oc4ccccc4c3=O)C(=O)N2c2nc(C)c(C)s2)ccc1O (stereo not drawn),2.3%,–
O=C(COC(=O)Cn1cnc2ccccc2c1=O)NCc1ccccc1Cl,-6.99% [at 102 µM],–
CC(C)CN(C(=O)CSc1ncnc2sccc12)C1CCS(=O)(=O)C1 (stereo not drawn),0.939% [at 12.7 µM],–
COc1ccccc1NC(=O)/C=C/C(=O)O,-38.1% [at 102 µM],–

Structure (SMILES),"activity, negative = inhibition",Potency
COc1ccc(NC(=O)Cn2c(=O)n(CCC(C)C)c(=O)c3cccnc32)cc1Cl,-0.386%,–
O=C(O)c1ccc(/C=N/NC(=O)c2ccc(Br)cc2)cc1,13.6%,–
C=C(C)C1CC=C(C)/C(=N/NC(=O)CCCNc2cccc(C)c2)C1 (stereo not drawn),-9.82% [at 102 µM],–
CC1(C)NC(=O)N(CCOc2cccc(Oc3ccccc3)c2)C1=O,2.99%,–
CCS(=O)(=O)Nc1ccc(C(=O)NCCSc2ccccc2)cc1,–,79.4 µM (active)
CCC(=O)Nc1cccc(NC(=O)CSc2nnc(-c3ccc(NS(C)(=O)=O)cc3)n2C)c1,-1.1%,–
CN1C(=O)c2[nH]nc(-c3ccc(F)cc3)c2C1c1ccccn1 (stereo not drawn),-3.23%,–
Cc1cc(/C=C2/SC(=O)N(CC(=O)OC(C)C)C2=O)c(C)n1C,19.4% [at 12.7 µM],–
COc1ccccc1Cn1c(=S)[nH]c2cc(C(=O)N3CCN(C)CC3)ccc2c1=O,19.2%,–
O=C(CSc1ncccn1)NCCc1ccccc1,21.5%,–
CC(=O)Nc1ccc(-c2csc(NC(=O)Nc3ccccc3)n2)cc1,–,44.7 µM (active)
COc1ccc(C(=O)NC2=NCCS2)c(OC)c1,5.43% [at 12.7 µM],–
O=C(COC(=O)c1ccc(F)cc1F)Nc1ncccn1,–,35.5 µM (active)
CCOC(=O)c1c(S(=O)(=O)N2CCCC(C(=O)NCc3cccc(C)c3)C2)c(C)n(C)c1C (stereo not drawn),5.95%,–
CCOc1ccccc1NC(=O)Cn1ncc2ccc([N+](=O)[O-])cc21,-50.6% [at 102 µM],–
CCCCN1C(=O)c2[nH]nc(-c3ccccc3O)c2C1c1cccc(OCc2ccccc2)c1 (stereo not drawn),-0.0883%,–
CN(CC(=O)NC1CCN(Cc2ccccc2)CC1)S(=O)(=O)c1ccc(Cl)s1,-1.26% [at 2.33 µM],–
COc1ccc(-c2ocnc2C(=O)Nc2ccc3c(c2)CCC3)cc1,-7.46%,–
COc1ccccc1NC(=O)c1cc(N2C(=O)C3C4CCC(C4)C3C2=O)ccc1Cl (stereo not drawn),-0.617%,–
Cc1cccc(N2CCN(C(=O)Cn3ncc4c5ccccc5n(C)c4c3=O)CC2C)c1 (stereo not drawn),4.42%,–
CCOC(=O)C1CCN(C(=O)COC(=O)C2CCN(S(=O)(=O)c3ccc4c(c3)OCCO4)CC2)CC1,-35.2% [at 102 µM],–
CCN(CC)S(=O)(=O)c1ccc(N2CCOCC2)c(NC(=O)C2CSC3(C)CCC(=O)N23)c1 (stereo not drawn),–,inactive
COc1cc2ccccc2cc1C(=O)N(CCN(C)C)c1nc2c(F)cccc2s1,–,44.7 µM (active)
Brc1ccc(-c2csc(N/N=C/c3ccc4c(c3)OCO4)n2)cc1,–,3.55 µM (active)

Structure (SMILES),"activity, negative = inhibition",Potency
CS(=O)(=O)c1sc2nc(-c3ccccc3)cc(-c3ccccc3)c2c1N,6.2%,–
Cc1ccc(NC(=O)CSc2nc3ccccc3c3nc(CCn4cncc4C)nn23)cc1F,-31.7%,–
O=C(NCCc1ccc(Cl)cc1)c1ccc2c(c1)N(Cc1ccc(F)cc1)C(=O)CS2,4.55%,–
CCN(c1ccccc1)S(=O)(=O)c1cc(C(=O)NCc2ccccn2)ccc1C,26.1% [at 102 µM],–
CCCCc1nn2c(=O)cc(COC(=O)c3ccc(NC(=O)c4ccccc4C)cc3)nc2s1,5.46%,–
CCc1ccc(NC(=O)N2CCN(c3ccccc3)CC2)cc1,-6.08% [at 102 µM],–
O=C(c1ccc2ccccc2n1)N1CCN(c2ccccc2Cl)CC1,–,44.7 µM (active)
COc1ccc(CCNC(=O)c2ccc(CSCc3ccc(C)cc3)o2)cc1OC,-41.2%,–
COc1ccc(CNc2nc(-c3ccccc3)nn2C(=O)c2ccccc2OC)cc1,17%,–
COc1ccc(CCNC(=O)c2nn(C)c3c2CSc2ccccc2-3)cc1OC,-43%,–
CCc1cccc(CC)c1NC(=O)Cn1c(=O)c(-c2cc(C)ccc2NC(C)=O)nc2ccccc21,-7.86%,–
CCC(=O)N1CCc2cc(S(=O)(=O)NC(Cc3ccccc3)C(=O)NCc3ccccc3)ccc21 (stereo not drawn),1.47%,–
O=C(CCCN=C1NS(=O)(=O)c2ccccc21)OCC(=O)c1ccc(F)c(F)c1,–,44.7 µM (active)
CCOc1ccccc1NC(=O)Cn1nnc(C(=O)Nc2ccc(C)c(C)c2)c1N,-6.58%,–
COc1ccc(C(=O)N(CCN2CCOCC2)CC(=O)NC2CCCC2)cc1OC,–,50.1 µM (active)
CN(C)S(=O)(=O)c1cccc(NC(=O)COc2ccc3ccccc3c2)c1,-10.1% [at 12.7 µM],–
CCn1c(SCC(=O)Nc2ccc3c(c2)OCCO3)nnc1C(C)C,-11.6% [at 102 µM],–
Cc1cccc(NC(=O)c2sc3nc(N4CCOCC4)c4c(c3c2N)CCCC4)c1,6.18% [at 0.501 µM],–
COc1ccc(OC)c2[nH]c(=O)c(CCNC(=O)C(=O)c3c[nH]c4ccccc34)cc12,–,50.1 µM (active)
Cc1cccc(NC(=O)c2cc3c(C)nn(-c4ccccc4)c3s2)c1,-1.38%,–
Cc1ccc(OCC(=O)Nc2ccccc2C(=O)NC2CC2)cc1C,35% [at 102 µM],–
O=C(Nc1cccnc1)c1cc([N+](=O)[O-])ccc1Cl,-28.5% [at 102 µM],–
CN1CCN(c2oc(-c3ccc(COc4ccc(Cl)cc4)o3)nc2C#N)CC1,–,11.2 µM (active)
COc1cc(C#Cc2ccc3cc(CCCO)oc(=O)c3c2)cc(OC)c1,-2.15% [at 0.501 µM],–

Structure (SMILES),"activity, negative = inhibition",Potency
CCOC(=O)C(Cc1ccccc1)NC(=O)CCc1c(C)nc2c(c(C)nn2-c2ccc(C)c(C)c2)c1C (stereo not drawn),1.4%,–
Cc1nn2c(=O)cc(COC(=O)c3cccc(NC(=O)COc4ccccc4Cl)c3)nc2s1,16.4%,–
O=C(c1cccs1)c1cn(CCOc2ccc(Cl)cc2)c2ccccc12,-2.07%,–
CCOc1ccc(NC(=O)C2CCN(S(=O)(=O)c3cc(-c4noc(C)n4)ccc3C)CC2)cc1,12.1%,–
N#CCC(=O)NC(=O)NCC1CC1,–,39.8 µM (active)
Cn1c(COc2ccccc2C(C)(C)C)nc2ccccc21,-0.125%,–
COc1ccc(C2=NC3(CCCCC3)N(CC(=O)Nc3ccc(C(C)C)cc3)C2=O)cc1,1.04%,–
COc1ccc(/C=C2/C(=O)N(c3ccccc3)N=C2C)c(OC)c1,–,20 µM (active)
Cc1c(-c2nsc(NC(=O)c3cccc(Cl)c3)n2)nnn1-c1ccccc1C(F)(F)F,13.6%,–
O=c1c2ccccc2n(Cc2cccc(Cl)c2)c(=O)n1Cc1ccccc1,3.21%,–
NC(=O)c1ccsc1NC(=O)COC(=O)COc1ccc(C=O)cc1,-1.54% [at 12.7 µM],–
COc1cccc(CNC(=O)C2CC(=O)N(C3CCCCCCC3)C2)c1 (stereo not drawn),14.8%,–
CCC(Sc1nc2n[nH]c(C)c2c(=N)n1-c1ccccc1Cl)C(=O)N(CC)CC (stereo not drawn),20.7%,–
CC(C)N(C(=O)CN1CCN(S(=O)(=O)c2ccc(Br)s2)CC1)C(C)C,17.1% [at 2.33 µM],–
COc1ccc(/C=C2/C(=O)OCc3cc(OC)c(OC)cc32)c(OC)c1,20.5%,–
CC(C)(O)c1ccccc1CC[C@H](SCC1(CC(=O)O)CC1)c1cccc(/C=C/c2ccc3ccc(Cl)cc3n2)c1,1.82% [at 12.7 µM],–
COc1ccc(CCNC(=O)c2ccc(-n3c(C)cc4c3CCCC4)cc2)cc1OC,-40.5%,–
COc1cc(C(=O)Nc2cc(C(F)(F)F)ccc2-n2cncn2)cc(OC)c1OC,1.32% [at 102 µM],–
COc1ccc(CCNS(=O)(=O)c2cccc([N+](=O)[O-])c2)cc1,-4.51% [at 102 µM],–
Cc1cc(O)ccc1-c1cnc2ccccc2n1,–,14.1 µM (active)
CCOc1ccccc1NC(=S)NC(=O)CCc1ccccc1,-3.32% [at 102 µM],–
